The results in this text go back to PubChem BioAssay (Tox21).

Inconclusive results are not listed. Calls of active or inactive are those of the source. Calls follow the shape of the full dose curve.
% is scaled to controls: 0 for no effect and ±100 for the full control effect.

Sequence of Retinoic acid receptor RXR-alpha (Homo sapiens) (P19793 whole entry, looked up): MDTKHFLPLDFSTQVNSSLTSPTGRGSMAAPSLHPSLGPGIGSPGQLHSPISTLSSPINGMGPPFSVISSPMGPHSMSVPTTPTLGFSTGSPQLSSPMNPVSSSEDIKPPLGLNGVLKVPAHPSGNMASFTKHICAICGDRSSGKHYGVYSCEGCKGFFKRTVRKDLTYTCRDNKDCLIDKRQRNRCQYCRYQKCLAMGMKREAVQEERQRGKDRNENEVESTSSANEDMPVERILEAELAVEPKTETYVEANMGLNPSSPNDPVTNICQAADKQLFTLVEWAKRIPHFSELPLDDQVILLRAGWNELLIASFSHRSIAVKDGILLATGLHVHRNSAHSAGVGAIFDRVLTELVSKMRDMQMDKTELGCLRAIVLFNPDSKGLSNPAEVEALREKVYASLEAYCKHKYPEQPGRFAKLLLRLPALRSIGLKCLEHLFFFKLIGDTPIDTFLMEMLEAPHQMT

This assay deals with Retinoic acid receptor RXR-alpha (Homo sapiens) (UniProt P19793). Put plainly: qHTS assay to identify small molecule agonists of the RXR signaling pathway (AID 1159527). Also: nearly all actives have a fitted effect of over 35% in size. The note with it: HEK293T RXRa-UAS-bla, beta-lactamase ratio, 16 h; series mostly up to 35.3 µM; activation: at the top concentration. An excerpt:
U.S. Tox21 Program National Center for Advancing Translational Sciences [NCATS] NIH Chemical Genomics Center [NCGC] U.S. Environmental Protection Agency [EPA] National Institutes of Environmental Health Sciences [NIEHS] National Toxicology Program [NTP] U.S. Food and Drug Administration [FDA] Tox21 Assay Overview: The Retinoid X receptor (RXR), a nuclear hormone receptor expressed in liver, spleen, placenta, epidermis, central nervous system. These receptors are able to form homo and heterodimers with other nuclear receptors and due to this heterodimerizing ability, RXR functions as master regulators producing diverse physiological effects. Three subtypes of RXR exist; alpha, beta and gamma. Retinoid X receptor alpha (RXR-alpha) has potential roles in metabolic signaling pathways, skin alopecia, dermal cysts, cardiac development, insulin sensitization etc. Therefore screening environmental chemicals on RXR-alpha signaling can be used for the studies focused on such therapeutic applications. For quantification of RXR-alpha ligands signaling, GeneBLAzer RXR alpha-UAS-bla HEK 293T (Life Technologies, Carlsbad, CA) cells containing a beta-lactamase reporter-gene under control of Retinoid X receptor-alpha response element were used to screen Tox21 10K library.
Tox21 Assay Protocol Summary: RXR-alpha HEK 293T cells were dispensed at 2,000 cells/6 uL of assay medium containing 2% charcoal-stripped FBS using a Multidrop Combi (ThermoFisher Scientific, Waltham, MA) dispenser. The assay was performed in black wall/clear-bottom 1536-well plates (Greiner Bio-One North America Inc. Monroe, NC). 9-cis retinoic acid was used as a positive control in the agonist mode screen. After the assay plates were incubated at 37 C and 5% CO2 for 5 hr, 23 nL of compounds dissolved in DMSO, positive controls or DMSO only were transferred to the assay plate by a Pintool station (Kalypsys, San Diego, CA). The assay plates were incubated at 37 C and 5% CO2 for 16 hr. One uL of LiveBLAzer B/G FRET substrate (Life Technologies) was added using a Flying Reagent Dispenser (Aurora Discovery, San Diego, CA) and the plates were incubated at room temperature for 2 hr. Fluorescence intensity (405 nm excitation, 460/530 nm emission) was measured using an Envision plate reader (PerkinElmer, Shelton, CT).
Background: In qHTS, concentration-response curves come from the screen itself.
Consider `CC(C)OC(=O)c1ccccc1`, for which the “activation” value was 13.3% [at 76.8 µM] (inactive). Still for that read-out and setting: the same measure for `O=C1CCCC(=O)C1`: -0.541% [at 76.8 µM] (inactive).

For the compound `CN1N=C(C(N)=O)CCC1=O`, the “activation” value is 3% (inactive). Take `CN1C(=O)N(C)C(O)C1O` (stereo not given): the “activation” value is 6.22% [at 76.8 µM] (inactive).

In the case of `CC(C)(C)NCCNC(C)(C)C`, the “activation” value is 9.62% [at 76.8 µM] (inactive). The same measure, in the same setting: to `O=c1[nH]c(=O)n([C@H]2C[C@H](O)[C@@H](CO)O2)cc1I` belongs 13.3% (inactive); to `ClC(Cl)(Br)Br`, 3.48% [at 76.8 µM] (inactive); to `C=C[Si](OC(=C)C)(OC(=C)C)OC(=C)C`, 5.54% [at 76.8 µM] (inactive). The same measure, in the same setting: to `OC(CCN1CCCCC1)(c1ccccc1)C1CC2C=CC1C2` (stereo not given) belongs 1.06% (inactive).

As for `CCCCCCCCS(=O)(=O)Cl`, the “activation” value is 4% [at 76.8 µM] (inactive). On the same count and under the same terms, to `Oc1ccc(C2CNCCc3c2cc(O)c(O)c3Cl)cc1` (stereo not given) belongs 6.52% (inactive); to `OCCOc1ccc(OCCO)cc1`, 0.779% [at 76.8 µM] (inactive); to `NC(=O)Nc1ccccc1`, 10% [at 76.8 µM] (inactive). For the compound `OC[C@]1(O)OC[C@@H](O)[C@H](O)[C@@H]1O`, the Potency entry was “inactive”. With `NS(=O)(=O)c1cc2c(cc1Cl)NC(C1CC3C=CC1C3)NS2(=O)=O` (stereo not given), the “activation” value was -3.7% (inactive).

On to `CN(C)CCCNCCCN(C)C`, for which the “activation” value was -4.99% [at 76.8 µM] (inactive). Still for that read-out and setting: the same measure for `CCO[Si](CCC1CCC2OC2C1)(OCC)OCC` (stereo not given): 6.9% [at 76.8 µM] (inactive). Still for that read-out and setting: the same measure for `CCCCCCCCCCCCN(CCCCCCCCCCCC)CCCCCCCCCCCC`: 10.3% [at 76.8 µM] (inactive); for `COC(=O)CCSCCC(=O)OC`: 6.38% [at 76.8 µM] (inactive). Same read-out and setting: to `CCC(C)C1CCCCC1=O` (stereo not given) belongs 0.144% [at 76.8 µM] (inactive); to `O=C1CC2CC1C1CCCC21` (stereo not given), 5.29% [at 76.8 µM] (inactive); to `CC(=O)Nc1ccc(S(N)(=O)=O)cc1`, 15.4% [at 76.8 µM] (inactive). For the compound `O=C(CCCN1CCN(c2ccccn2)CC1)c1ccc(F)cc1`, the “activation” value is -13.8% (inactive). With `O=[N+]([O-])c1ccc(F)cc1F`, the “activation” value was -9.25% [at 76.8 µM] (inactive). Still for that read-out and setting: the same measure for `Cc1cccc(C)c1NC(=O)C(C)N` (stereo not given): 9.98% (inactive); for `CCCCCCOC(=O)CCCCC(=O)OCCCCCC`: 0.564% [at 76.8 µM] (inactive); for `CCN1CCC[C@H]1CNC(=O)c1cc(S(N)(=O)=O)ccc1OC`: 7.62% (inactive).

`CC/C=C\CCOC(C)=O`: the “activation” value is 6.83% [at 76.8 µM] (inactive). As for `Brc1c(NC2=NCCN2)ccc2nccnc12`, the “activation” value is 1.54% (inactive). The same measure, in the same setting: the same measure for `CC(C)c1cc2c(cc1S(=O)(=O)O)[C@@]1(C)CCC[C@@](C)(C(=O)O)[C@@H]1CC2`: 6.31% (inactive); for `CC(C)(O)C#CC(C)(C)O`: -4.9% [at 76.8 µM] (inactive). The same measure, in the same setting: to `OCCCC1CCCCC1` belongs -12% [at 76.8 µM] (inactive); to `NS(=O)(=O)c1ccccc1Cl`, 4.47% [at 76.8 µM] (inactive). Still for that read-out and setting: to `COC(=O)CC(C)=O` belongs -6.21% [at 76.8 µM] (inactive); to `NC(=O)COCCN1CCN(C(c2ccccc2)c2ccc(Cl)cc2)CC1` (stereo not given), 1.08% (inactive); to `CC(C)NCCCC1(C(N)=O)c2ccccc2-c2ccccc21`, 3.49% (inactive). On to `COc1ccccc1OCC(O)CN1CCN(CC(=O)Nc2c(C)cccc2C)CC1` (stereo not given), for which the “activation” value was 0.0487% (inactive). Consider `NS(=O)(=O)c1cc(C(=O)O)cc(N2CCCC2)c1Oc1ccccc1`, for which the “activation” value is -0.0063% (inactive).

`CC(C)NC(=O)NC(C)C`: the “activation” value was 1.25% [at 76.8 µM] (inactive). Still for that read-out and setting: to `CCc1ccc(O)c(OC)c1` belongs 6.39% [at 76.8 µM] (inactive).
